Experimental data from PubChem BioAssay (NCATS).
Records with an inconclusive call do not appear. Where a call stands in place of a potency, no number is given. A number with no mark means an inactive call. Calls of active or inactive are those of the source. Calls come from the whole dose curve; as a rule, active = well fitted curve in the direction sought with a large enough effect; inconclusive = small, poorly fitted or top-dose-only effect, or another doubt; inactive = no such curve, though single readings can be large; an effect the other way counts as inactive or inconclusive.

Assays:
[1] = target: Rap guanine nucleotide exchange factor 3 (Homo sapiens) (UniProt O95398); assay: Confirmatory qHTS for agonist of cAMP-regulated guanine nucleotide exchange factor 3 (EPAC1) (AID 1645881); conditions: EPAC1 Rap1B BODIPY-GDP exchange fluorescence; series mostly up to 154 µM;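 note: EPAC1 catalysed release of BODIPY-GDP from Rap1B seen as fluorescence loss; nearly all actives have a fitted effect of over 75% in size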
[2] = target: Rap guanine nucleotide exchange factor 4 (Homo sapiens) (UniProt Q8WZA2); assay: Confirmatory qHTS for agonist of cAMP-regulated guanine nucleotide exchange factor 4 (EPAC2) (AID 1645884); conditions: EPAC2 GEF activity, Rap1B-BODIPY-GDP fluorescence; series mostly up to 154 µM;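 note: nucleotide exchange releases bodipy-GDP from Rap1 and this lowers its fluorescence; nearly all actives have a fitted effect of over 65% in size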; note: potency is the fitted concentration of half-maximal effect
[3] = target: Rap guanine nucleotide exchange factor 3 (Homo sapiens) (UniProt O95398); assay: Counterscreen qHTS for antagonist of cAMP-regulated guanine nucleotide exchange factor 3 (EPAC1) (AID 1645888); conditions: Rap1B-BODIPY-GDP nucleotide exchange, fluorescence; series mostly up to 154 µM;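 note: fluorescence loss as bound BODIPY-GDP is released from Rap1B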
Procedure, shortened: (§1)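 Rap1B-BODIPY-GDP 250 nM + GDP 50 uM; cpds 7-pt, final 9.74 nM–152 uM (activator mode) or from 7.32 nM upwards (inhibitor mode); RT; FI 480/540 nm at 5 and 30 min, then ± cAMP, reread.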

[4] = target: Rap guanine nucleotide exchange factor 3 (Homo sapiens) (UniProt O95398); assay: Counterscreen qHTS for agonist of cAMP-regulated guanine nucleotide exchange factor 3 (EPAC1) (AID 1645889); conditions: EPAC1 Rap1B-BODIPY-GDP exchange, fluorescence; series mostly up to 154 µM; note: nearly all actives have a fitted effect of over 40% in size; note: potency is the fitted concentration of half-maximal effect
Procedure, shortened: as §1

Sequence of Rap guanine nucleotide exchange factor 3 (Homo sapiens) (O95398 whole entry, looked up): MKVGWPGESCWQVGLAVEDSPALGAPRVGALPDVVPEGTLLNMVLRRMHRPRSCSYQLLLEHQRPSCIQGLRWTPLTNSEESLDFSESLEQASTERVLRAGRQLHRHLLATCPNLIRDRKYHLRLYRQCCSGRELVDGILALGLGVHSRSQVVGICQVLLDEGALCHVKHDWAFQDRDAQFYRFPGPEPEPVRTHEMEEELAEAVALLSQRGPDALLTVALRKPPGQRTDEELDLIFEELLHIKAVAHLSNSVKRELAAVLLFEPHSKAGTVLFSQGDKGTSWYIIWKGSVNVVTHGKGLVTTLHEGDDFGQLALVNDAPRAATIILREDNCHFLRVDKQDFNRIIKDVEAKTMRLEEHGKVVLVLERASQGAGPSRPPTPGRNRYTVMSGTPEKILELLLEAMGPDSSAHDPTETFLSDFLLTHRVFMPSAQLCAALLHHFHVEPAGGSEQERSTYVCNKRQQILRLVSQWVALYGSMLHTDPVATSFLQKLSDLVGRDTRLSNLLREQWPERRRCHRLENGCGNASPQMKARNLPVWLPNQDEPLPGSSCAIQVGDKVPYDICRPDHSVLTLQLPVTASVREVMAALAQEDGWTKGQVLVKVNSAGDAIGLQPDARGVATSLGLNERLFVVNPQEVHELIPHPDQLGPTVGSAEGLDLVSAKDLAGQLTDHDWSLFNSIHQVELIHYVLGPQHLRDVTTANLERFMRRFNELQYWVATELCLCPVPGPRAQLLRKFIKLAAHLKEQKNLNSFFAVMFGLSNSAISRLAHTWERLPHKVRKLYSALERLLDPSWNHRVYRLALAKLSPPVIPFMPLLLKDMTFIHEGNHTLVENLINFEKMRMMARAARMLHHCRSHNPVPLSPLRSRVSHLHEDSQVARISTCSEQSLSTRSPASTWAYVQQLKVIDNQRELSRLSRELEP
Sequence of Rap guanine nucleotide exchange factor 4 (Homo sapiens) (Q8WZA2 whole entry, looked up): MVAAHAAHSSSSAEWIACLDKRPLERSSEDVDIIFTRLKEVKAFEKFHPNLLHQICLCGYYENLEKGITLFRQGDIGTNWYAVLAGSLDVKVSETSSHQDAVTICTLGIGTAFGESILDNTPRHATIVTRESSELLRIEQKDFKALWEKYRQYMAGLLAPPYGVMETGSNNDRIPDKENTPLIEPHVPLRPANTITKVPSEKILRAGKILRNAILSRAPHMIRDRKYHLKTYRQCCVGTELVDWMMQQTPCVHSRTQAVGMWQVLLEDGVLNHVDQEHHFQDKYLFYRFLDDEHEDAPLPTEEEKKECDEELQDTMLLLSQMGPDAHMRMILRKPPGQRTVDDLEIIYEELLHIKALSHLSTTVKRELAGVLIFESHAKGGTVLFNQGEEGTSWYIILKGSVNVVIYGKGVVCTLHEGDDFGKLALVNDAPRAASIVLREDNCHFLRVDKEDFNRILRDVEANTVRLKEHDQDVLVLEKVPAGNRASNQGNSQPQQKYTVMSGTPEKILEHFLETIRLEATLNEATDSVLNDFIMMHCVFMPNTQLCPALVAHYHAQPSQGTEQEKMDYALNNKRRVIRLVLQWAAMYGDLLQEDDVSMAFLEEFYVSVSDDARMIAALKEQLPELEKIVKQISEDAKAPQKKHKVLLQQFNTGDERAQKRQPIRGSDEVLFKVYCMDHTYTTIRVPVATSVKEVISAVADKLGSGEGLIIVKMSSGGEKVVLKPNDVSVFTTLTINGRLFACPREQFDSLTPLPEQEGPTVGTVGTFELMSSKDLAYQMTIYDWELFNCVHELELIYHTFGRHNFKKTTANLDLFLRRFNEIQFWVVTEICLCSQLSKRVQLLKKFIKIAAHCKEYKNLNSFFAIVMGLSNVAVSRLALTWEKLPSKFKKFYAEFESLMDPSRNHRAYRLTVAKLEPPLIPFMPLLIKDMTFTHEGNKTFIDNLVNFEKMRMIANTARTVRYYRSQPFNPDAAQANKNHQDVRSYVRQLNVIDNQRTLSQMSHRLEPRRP

## COc1ccccc1[C@@]1(C)ON(c2ccccc2C(F)(F)F)C1=O
[1]
  Potency: inactive
[2]
  Potency: inactive
[3]
  Potency: inactive

## CC(=O)NC(C)(c1ccccc1)c1nc(-c2cc(F)cc(F)c2)cs1 (centres undefined)
[1]
  Potency: inactive
[2]
  Potency: inactive
[3]
  Potency: inactive

## COc1cc(/C=N/NS(=O)(=O)c2ccc3ccccc3c2)ccc1OCc1ccc(C(=O)O)cc1
[1]
  Potency: inactive
[2]
  Potency: inactive
[3]
  Potency: inactive

## CC(C)n1c(CNC(=O)c2ccccc2F)nnc1SCC(=O)NC1CCCCC1
[1]
  Potency: inactive
[2]
  Potency: inactive
[3]
  Potency: inactive

## Cc1cc(Cl)ccc1Oc1ccccc1C(=O)CC#N
[1]
  Potency: inactive
[2]
  Potency: inactive
[3]
  Potency: inactive

## O=C1C(O)=C(O)C(=O)c2ccccc21
[1]
  Potency: inactive
[2]
  Potency: inactive
[3]
  Potency: inactive

## Oc1ccc(NCc2ccccc2OCc2ccccc2Cl)cc1
[1]
  Potency: inactive
[2]
  Potency: inactive
[3]
  Potency: inactive

## CC(=O)NC(c1ccccc1)c1c(O)ccc2ccccc12 (centres undefined)
[1]
  Potency: inactive
[2]
  activation: 2.11% [at 17.1 µM, percent relative to cAMP agonist control]
[3]
  activity change, negative = inhibition: -4.37% [at 30.8 µM]

## Cc1cc(C(C)(C)C)cc(C)c1COC(=O)c1cccnc1
[1]
  Potency: inactive
[2]
  Potency: inactive
[3]
  Potency: inactive

## CC(C)CNC(=O)C1Nc2ccc(OC(F)(F)F)cc2C2C=CCC12 (centres undefined)
[1]
  Potency: inactive
[2]
  Potency: inactive
[3]
  Potency: inactive

## Cc1cc(C)c(Cn2cnc3ccccc32)c(C)c1
[1]
  Potency: inactive
[2]
  Potency: inactive
[3]
  Potency: inactive

## COc1cccc(COC(=O)CSCC(=O)Nc2cccc(C)c2)c1OC
[1]
  Potency: inactive
[2]
  Potency: inactive
[3]
  Potency: inactive

## Cc1ccc(S(=O)(=O)Oc2cccc(/C=N/Nc3ccc(C(=O)O)cc3)c2)cc1
[1]
  Potency: inactive
[2]
  Potency: inactive
[3]
  Potency: inactive

## O=C1NC[C@H](Cc2ccc(O)cc2)N(C[C@@H]2CCCN2C[C@H](Cc2ccc(O)cc2)N2C[C@H](Cc3ccccc3)N(CC3CCCCCC3)C(=O)C2=O)C1=O
[1]
  Potency: inactive
[2]
  Potency: inactive
[3]
  Potency: inactive

## COc1ccc(-c2nc3ccccc3nc2-c2ccccc2)cc1
[1]
  Potency: inactive
[2]
  Potency: inactive
[3]
  Potency: inactive

## O=C(O)c1ccc(N=N/C(=N\Nc2ccc(C(=O)O)cc2)c2ccccc2)cc1
[1]
  Potency: inactive
[2]
  activation: -13% [at 17.1 µM, percent relative to cAMP agonist control]
[3]
  activity change, negative = inhibition: -1.23% [at 30.8 µM]

## Clc1cccc(-c2nc3ccc(Cl)cn3c2Cc2ccsc2)c1
[1]
  Potency: inactive
[2]
  Potency: inactive
[3]
  Potency: inactive

## O=C(NC1CC1)C1CCN(S(=O)(=O)c2cc([N+](=O)[O-])ccc2Cl)CC1
[1]
  Potency: inactive
[2]
  Potency: inactive
[3]
  Potency: inactive

## CC(C)C[C@H]1COCCS(=O)(=O)N1Cc1ccc(Cl)c(Cl)c1
[1]
  Potency: inactive
[2]
  activation: 1.63% [at 17.1 µM, percent relative to cAMP agonist control]
[3]
  activity change, negative = inhibition: -4.43% [at 30.8 µM]

## CCOc1ccc(S(=O)(=O)Nc2nc3ccccc3nc2-n2ccc(=NC(=O)c3cccs3)cc2)cc1
[1]
  Potency: inactive
[2]
  Potency: inactive
[3]
  Potency: inactive

## C[C@@H]1CCCCCCCCC(=O)OCCN1C(=O)OC(C)(C)C
[1]
  Potency: inactive
[2]
  Potency: inactive
[3]
  Potency: inactive

## O=C(Nc1nc(-c2ccc(F)cc2)cs1)C1CCN(C(=O)c2ccc(F)cc2)CC1
[1]
  Potency: inactive
[2]
  Potency: inactive
[3]
  Potency: inactive

## CCOC(=O)c1c(NC(=O)c2ccc(S(=O)(=O)N(C)CC3CCCO3)cc2)sc2c1CCN(C)C2 (centres undefined)
[1]
  Potency: inactive
[2]
  Potency: inactive
[3]
  Potency: inactive

## C#Cc1ccc([C@@H]2C=C(C(=O)NCc3ccccc3)O[C@H](OCC)[C@H]2CCCO)cc1
[1]
  Potency: inactive
[2]
  Potency: inactive
[3]
  Potency: inactive

## CCCCn1nnnc1C(c1cc2ccccc2o1)N1CCN(c2ncccc2C#N)CC1 (centres undefined)
[1]
  Potency: inactive
[2]
  activation: 8.35% [at 17.1 µM, percent relative to cAMP agonist control]
[3]
  activity change, negative = inhibition: -7.87% [at 30.8 µM]

## O=c1cc(CN2CCN(S(=O)(=O)c3cccc(Cl)c3)CC2)c2ccc(O)cc2o1
[1]
  Potency: inactive
[2]
  Potency: inactive
[3]
  Potency: inactive

## CCOC1=C2[C@@H](CN(S(=O)(=O)c3ccc(C)cc3)[C@H]2c2ccccc2Cl)[C@H]2C(=O)NC(=O)[C@H]2C1
[1]
  Potency: inactive
[2]
  Potency: inactive
[3]
  Potency: inactive

## COc1ccc(C)cc1NC(=O)c1ccc2c(SCC(=O)O)c3c(nc2c1)CCCC3
[1]
  Potency: inactive
[2]
  Potency: inactive
[3]
  Potency: inactive

## CC(C)n1nccc1N(Cc1ccc(Cl)cc1)S(=O)(=O)c1ccccc1
[1]
  Potency: inactive
[2]
  Potency: inactive
[3]
  Potency: inactive

## Cc1nc2c(OCc3ccc(C(F)(F)F)cc3)cccn2c1N(C)Cc1cccs1
[1]
  Potency: inactive
[2]
  Potency: inactive
[3]
  Potency: inactive

## COc1ccc(CCN2C(=O)CSC2=Nc2ccc(C(C)C)cc2)cc1OC
[1]
  Potency: inactive
[2]
  Potency: inactive
[3]
  Potency: inactive

## Cc1cc(NC(=O)CS(=O)(=O)c2cn(Cc3cccc(Br)c3)c3ccccc23)no1
[1]
  Potency: inactive
[2]
  Potency: inactive
[3]
  Potency: inactive

## CCCCOC(=O)CCn1c(=S)oc2ccccc21
[1]
  Potency: inactive
[2]
  Potency: inactive
[3]
  Potency: inactive

## CCCCC1CC2=C(C(=O)OC(C)(C)O2)C(c2ccc(Cl)cc2)O1 (centres undefined)
[1]
  Potency: inactive
[2]
  Potency: inactive
[3]
  Potency: inactive

## C/C(=N/NS(=O)(=O)c1ccc(C(C)(C)C)cc1)c1ccc2c(c1)OCO2
[1]
  Potency: inactive
[2]
  activation: 7.62% [at 17.1 µM, percent relative to cAMP agonist control]
[3]
  activity change, negative = inhibition: -17.7% [at 30.8 µM]

## CN1CCc2nc3sc(C(=O)C45CC6CC(CC(C6)C4)C5)c(N)c3cc2C1
[1]
  Potency: inactive
[2]
  Potency: 100 µM (active)
[3]
  Potency: inactive

## Cc1ccc(Nc2c([N+](=O)[O-])c(=O)oc3ccccc23)cc1C
[1]
  Potency: inactive
[2]
  Potency: inactive
[3]
  Potency: inactive
[4]
  Potency: inactive

## CN(CC(=O)Nc1ccccc1Cl)C(=O)c1ccc(Cl)c(S(=O)(=O)N2CCCCCC2)c1
[1]
  Potency: inactive
[2]
  Potency: inactive
[3]
  Potency: inactive
[4]
  Potency: inactive

## Cc1cc2c(N)cccc2nn1
[1]
  Potency: inactive
[2]
  Potency: inactive
[3]
  Potency: inactive
[4]
  Potency: inactive

## Cc1cccc(NC(=S)N2CCN(S(=O)(=O)c3cccc(F)c3)CC2)c1
[1]
  Potency: inactive
[2]
  Potency: inactive
[3]
  Potency: inactive
[4]
  Potency: inactive

## O=C(COc1ccc(Cl)cc1Cl)c1ccc[nH]1
[1]
  Potency: inactive
[2]
  activation: -1.61% [at 17.1 µM, percent relative to cAMP agonist control]
[3]
  activity change, negative = inhibition: -17.9% [at 30.8 µM]
[4]
  activation: 7.74% [at 30.8 µM]

## Cc1ccc(C(=O)NNC(=O)c2ccccc2O)cc1S(=O)(=O)N1CCCCC1
[1]
  Potency: inactive
[2]
  Potency: inactive
[3]
  Potency: inactive
[4]
  Potency: inactive

## O=C(Nc1nc2ccccc2c(=O)s1)c1ccc(F)cc1Cl
[1]
  Potency: inactive
[2]
  Potency: inactive
[3]
  Potency: inactive
[4]
  Potency: inactive

## COc1ccc(NC(=O)c2cccnc2NCCc2ccccc2)cc1
[1]
  Potency: inactive
[2]
  Potency: inactive
[3]
  Potency: inactive
[4]
  Potency: inactive

## CCCc1[nH]c2ccc(C#N)cc2c1CCC
[1]
  Potency: inactive
[2]
  Potency: inactive
[3]
  Potency: inactive
[4]
  Potency: inactive

## O=C1C(=Cc2cn(-c3ccccc3)nc2-c2ccc(OCc3ccc(Cl)cc3)cc2)SC(=S)N1CCS(=O)(=O)O
[1]
  Potency: inactive
[2]
  Potency: inactive
[3]
  Potency: inactive
[4]
  Potency: 50.1 µM (active)

## C=C1CC2C(=O)N(Cc3cc(OC)ccc3OC)C(C(=O)OCC)(C(=O)OCC)C1N2C(=O)OC(C)(C)C (centres undefined)
[1]
  Potency: inactive
[2]
  Potency: inactive
[3]
  Potency: inactive
[4]
  Potency: inactive

## CCOc1cc(C)c(-c2onc(C(F)(F)F)c2-c2csc(C)n2)c(O)c1
[1]
  Potency: inactive
[2]
  Potency: inactive
[3]
  Potency: inactive
[4]
  Potency: inactive

## Cc1ccc(/C=N/Nc2cc(C)nc(NCc3ccccc3)n2)cc1
[1]
  Potency: inactive
[2]
  Potency: inactive
[3]
  Potency: inactive

## CC(C)OP(=O)(OC(C)C)C1(NS(=O)(=O)c2ccc(Cl)cc2)C=C(Cl)C(=O)C(Cl)=C1
[1]
  Potency: inactive
[2]
  activation: -0.932% [at 17.1 µM, percent relative to cAMP agonist control]
[3]
  activity change, negative = inhibition: -5.74% [at 30.8 µM]
[4]
  activation: 22.3% [at 30.8 µM]

## CCc1ccc(S(=O)(=O)Nc2cc(SCC(=O)O)c(O)c3ccccc23)cc1
[1]
  Potency: inactive
[2]
  Potency: inactive
[3]
  Potency: inactive
[4]
  Potency: 14.1 µM (active)

## COc1cc(/C=C2\SC(=S)N(NC(=O)c3ccc(O)c(OC)c3)C2=O)ccc1O
[1]
  Potency: inactive
[2]
  Potency: inactive
[3]
  Potency: inactive
[4]
  Potency: inactive

## CC(C)NC(=O)c1sc2nc(-c3cccs3)cc(-c3cccs3)c2c1N
[1]
  Potency: inactive
[2]
  Potency: inactive
[3]
  Potency: inactive

## Cn1c(N)c(C(=O)COC(=O)Cc2ccc(Cl)c(Cl)c2)c(=O)n(C)c1=O
[1]
  Potency: inactive
[2]
  Potency: inactive
[3]
  Potency: inactive
[4]
  Potency: inactive

## O=C(CC1C[C@H](C(=O)N2CCCCC2)[C@@]2(CCc3ccccc3)c3[nH]c4ccccc4c3CCN2C1=O)NCCCn1ccnc1 (some centres undefined)
[1]
  Potency: inactive
[2]
  Potency: inactive
[3]
  Potency: inactive
[4]
  Potency: inactive

## O=C(COC(=O)c1c2c(nc3ccccc13)/C(=C\c1ccco1)CC2)NC1CCCC1
[1]
  Potency: inactive
[2]
  Potency: inactive
[3]
  Potency: inactive
[4]
  Potency: inactive

## CC(C)=CCC[C@H](C)C[C@@H]1Cc2[nH][nH]c(=O)c2[C@H](c2ccc(F)cc2)O1
[1]
  Potency: inactive
[2]
  Potency: inactive
[3]
  Potency: inactive
[4]
  Potency: inactive

## CCOC(=O)c1c(CC(C)C)csc1NC(=O)COC(=O)c1ccc(O)cc1
[1]
  Potency: inactive
[2]
  Potency: inactive
[3]
  Potency: inactive
[4]
  Potency: inactive
